From the supplement of paper PMC10849652
The full data set covers some 7,900 targets. This sample favours those with a hit. About 0.6% of all pairs of compound and target were hits.

target: ZYG11B (UniProt Q9C0D3); test: log2 fold change, soluble protein after heating vs DMSO (PISA); higher = thermal stabilisation; K562 cells, 10 uM, 30 min; active = over 0.2 and 3.5 SD of the protein, either way, in both replicates (recomputed)
In short: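 K562 cells at 2×10^6 cells/mL were treated with 10 μM compound for 30 min. Aliquots were heated for 3 min across 48°C-58°C, pooled, and extracted in PBS with 0.5% NP-40 at 4°C; soluble protein was the supernatant after 21,000xg for 90 min. Soluble protein was quantified by TMTpro 16plex LC-MS/MS with channel sums equalised, and reported as log2 fold change in thermal stability against DMSO controls, with values from duplicates.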

ZYG11B, sequence (Q9C0D3 whole entry, looked up): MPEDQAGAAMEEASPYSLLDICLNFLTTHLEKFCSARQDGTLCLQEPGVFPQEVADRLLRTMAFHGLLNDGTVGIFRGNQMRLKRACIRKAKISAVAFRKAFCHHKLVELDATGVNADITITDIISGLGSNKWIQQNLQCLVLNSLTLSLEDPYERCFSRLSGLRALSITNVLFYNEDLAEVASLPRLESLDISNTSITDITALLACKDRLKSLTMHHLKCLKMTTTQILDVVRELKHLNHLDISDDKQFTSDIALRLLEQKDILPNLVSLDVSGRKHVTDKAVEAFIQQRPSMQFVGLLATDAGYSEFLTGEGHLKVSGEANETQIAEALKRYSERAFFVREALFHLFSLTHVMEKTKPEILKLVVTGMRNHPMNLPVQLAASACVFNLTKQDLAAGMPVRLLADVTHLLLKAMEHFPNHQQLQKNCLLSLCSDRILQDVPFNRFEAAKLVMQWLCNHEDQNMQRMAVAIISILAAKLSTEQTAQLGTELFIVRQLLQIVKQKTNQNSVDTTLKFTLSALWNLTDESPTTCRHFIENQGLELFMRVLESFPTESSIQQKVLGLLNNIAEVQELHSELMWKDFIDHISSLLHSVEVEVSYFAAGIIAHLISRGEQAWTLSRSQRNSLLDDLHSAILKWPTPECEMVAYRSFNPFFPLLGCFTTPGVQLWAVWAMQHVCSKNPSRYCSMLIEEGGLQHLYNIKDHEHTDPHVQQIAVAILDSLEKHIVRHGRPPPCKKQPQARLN

log2 fold change, inactive:
NC1(c2ccc(-c3nc4ccn5c(=O)[nH]nc5c4cc3-c3ccccc3)cc2)CCC1 -0.087
CNCc1ccc(-c2[nH]c3cc(F)cc4c3c2CCNC4=O)cc1 [rucaparib] 0.061
COc1cccc2cc(-c3nc([C@H]4CC[C@H](C(=O)O)CC4)n4ncnc(N)c34)[nH]c12 0.02
Cc1ccc(NC(=O)c2cccc(N(C)C)c2)cc1NC(=O)c1ccc(O)cc1 -0.018
Cn1cncc1[C@@](N)(c1ccc(Cl)cc1)c1ccc2c(c1)c(-c1cccc(Cl)c1)cc(=O)n2C [tipifarnib] 0.089
Cc1ccc(C(=O)N(CCCN)[C@@H](c2nc3cc(Cl)ccc3c(=O)n2Cc2ccccc2)C(C)C)cc1 [ispinesib] 0.041
CN(CCOc1ccc(C[C@@H]2SC(=O)NC2=O)cc1)c1ccccn1 (racemic) [rosiglitazone] -0.055
CS(=O)(=O)CCNCc1ccc(-c2ccc3ncnc(Nc4ccc(OCc5cccc(F)c5)c(Cl)c4)c3c2)o1 [lapatinib] -0.05
COc1cc2nc(-c3cc(F)ccc3O)nc(N[C@@H]3CNC[C@H]3C(C)(C)O)c2cc1OC 0.034
Nc1ccccc1NC(=O)c1ccc(CNC(=O)OCc2cccnc2)cc1 [entinostat] 0.013
O=C1NC(=O)/C(=C\c2ccc3nccnc3c2)S1 -0.084
Oc1cc(-c2nc(-c3ccccc3)[nH]c2-c2ccncc2)ccc1Cl 0.015
O=C1NC(=NCc2cccs2)S/C1=C\c1ccc2ncccc2c1 -0.007
Cc1ccc(-n2nc(C(C)(C)C)cc2NC(=O)Nc2ccc(OCCN3CCOCC3)c3ccccc23)cc1 [doramapimod] 0.036
CNC(=O)c1ccccc1Nc1nc(Nc2ccc(N3CCOCC3)cc2OC)ncc1Cl -0.016
CNC(=O)c1ccc(Nc2ncc(C(F)(F)F)c(NCc3nccnc3N(C)S(C)(=O)=O)n2)cc1 [defactinib] -0.058
C/C(=N\NC(=O)c1cccc(S(=O)(=O)N2CCOCC2)c1)c1cc(Cl)ccc1O 0.006
CCCc1cc(C)[nH]c(=O)c1CNC(=O)c1cc(-c2ccnc(N3CCN(C)CC3)c2)cc2c1cnn2C(C)C 0.1
CN1CCc2c(c3ccccc3n2Cc2ccc(C(=O)NO)cc2)C1 [Tubastatin A] 0.04
CN1CCN(CCOc2cc(OC3CCOCC3)c3c(Nc4c(Cl)ccc5c4OCO5)ncnc3c2)CC1 [saracatinib] -0.051
NC(=O)c1ccc2nc(-c3ccc(Oc4ccc(Cl)cc4)cc3)[nH]c2c1 0
COc1cc(C(=O)O)ccc1NC(=O)[C@@H]1N[C@@H](CC(C)(C)C)[C@](C#N)(c2ccc(Cl)cc2F)[C@H]1c1cccc(Cl)c1F [idasanutlin] 0.01
COC(=O)N[C@@H](C)CNc1nccc(-c2cn(C(C)C)nc2-c2cc(Cl)cc(NS(C)(=O)=O)c2F)n1 [encorafenib] -0.055
C[C@@H]1COCCN1c1cc(C2(S(C)(=O)=O)CC2)nc(-c2cccc3[nH]ccc23)n1 -0.008
CC[C@H](C)n1cc(C)c2c(C(=O)NCc3c(C)cc(C)[nH]c3=O)cc(-c3ccc(N4CCNCC4)nc3)cc21 0.101
Cc1cn(-c2cc(NC(=O)c3ccc(C)c(Nc4nccc(-c5cccnc5)n4)c3)cc(C(F)(F)F)c2)cn1 [nilotinib] 0.025
CC(=O)c1cnc2ccc(-c3cc(Cl)c(O)c(Cl)c3)nc2c1N[C@H]1CC[C@H](CN(C)C)CC1 0.004
C=CC(=O)N1CCC[C@@H](n2nc(-c3ccc(Oc4ccccc4)cc3)c3c(N)ncnc32)C1 [ibrutinib] 0.022
Cn1cc(-c2ccc3c(c2)CCN3C(=O)Cc2cccc(C(F)(F)F)c2)c2c(N)ncnc21 0.063
C[C@@H](N)c1ccc(C(=O)Nc2ccnc3[nH]ccc23)cc1 -0.035
